Experiment [1] is described as follows: OV-KATE Cancer Cell Toxicity qHTS against the NCATS CANVASS Library (AID 1347345). A digest of the protocol: (§1)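 Following a 4 h pre-incubation of 1000 seeded cells, compounds were pinned in an 11-pnt dilution series and left for 72 h; viability then came from CellTiter-Glo.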
In general terms: Quantitative high-throughput screening tests each substance at several concentrations.

Experiment [2] can be described thus: HPAF-II Cancer Cell Toxicity qHTS against the NCATS CANVASS Library (AID 1347346). Note: nearly all actives have a fitted effect of over 55% in size. Note: potency is the fitted concentration of half-maximal effect. A digest of the protocol:
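HPAF-II cells were seeded at 1000 cells/well, allowed to settle for 4 h at 37 degrees C, then exposed to compounds in an 11-point series for 72 h. Viability was read by CellTiter-Glo luminescence.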

A short description of experiment [3]: SW1088 Cancer Cell Toxicity qHTS against the NCATS CANVASS Library (AID 1347350). Note: series mostly up to about 38 µM; nearly all actives have a fitted effect of over 75% in size. A digest of the protocol: as §1
A short description of experiment [4]: U-118MG Cancer Cell Toxicity qHTS against the NCATS CANVASS Library (AID 1347351). Note: potency is the fitted concentration of half-maximal effect. A digest of the protocol:
as §1

Experiment [5] is described as follows: COV-362 Cancer Cell Toxicity qHTS against the NCATS CANVASS Library (AID 1347352). Note: potency is the fitted concentration of half-maximal effect. A digest of the protocol:
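Cells were seeded at 1000 per well and allowed to settle 4 hours at 37 degrees C before pin transfer of compounds as an 11-point series. Viability was read by CellTiter-Glo luminescence after 72 hours' exposure.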

Experiment [6] is described as follows: A2780 Cisplatin Sensitive Ovarian Cancer Cell Toxicity qHTS against the NCATS CANVASS Library (AID 1347353). Note: nearly all actives have a fitted effect of over 60% in size. Note: potency is the fitted concentration of half-maximal effect. A digest of the protocol: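 A2780 cisplatin-sensitive cells (750 per well) were seeded, left 4 h at 37 °C, then pin-dosed in an 11-point series. After 72 h at 37 °C/5% CO2, viability was measured as ATPLite luminescence.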
The nature of experiment [7]: KB-8-5-11 Cancer Cell Toxicity qHTS against the NCATS CANVASS Library (AID 1347364). Note: nearly all actives have a fitted effect of over 75% in size. Note: potency is the fitted concentration of half-maximal effect. A digest of the protocol:
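KB-8-5-11 cells (500/well) in DMEM + 10% FBS were exposed to compounds in an 11-point qHTS series for 72 hr at 37C, 5% CO2. Viability was read by CellTiter-Glo luminescence.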

A short description of experiment [8]: MCF7 Cancer Cell Toxicity qHTS against the NCATS CANVASS Library (AID 1347369). Note: potency is the fitted concentration of half-maximal effect. A digest of the protocol:
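Cytotoxicity was measured as CellTiterGlo luminescence (ATP) after 72 h at 37 °C. The cells were MCF7 at 500 per well, with an 11-point compound concentration series.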

Experiment [9] can be described thus: qHTS for ATAD5 Antagonist screened against the NCATS CANVASS Library (AID 1347370). Note: nearly all actives have a fitted effect of over 65% in size. Note: potency is the fitted concentration of half-maximal effect. A digest of the protocol:
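HEK293T cells with a stably integrated ATAD5-controlled luciferase reporter were exposed to compounds (11-pt) alongside 10 uM 5-fluorouridine as ATAD5 stabilizer for 16hr at 37C. Viability was read by CellTiter-Fluor fluorescence, then ATAD5 by luminescence.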

Experiment [10] addresses Nuclear receptor subfamily 1 group I member 3 (Homo sapiens) (UniProt Q14994). Put plainly: qHTS for Constitutive Androstane Receptor (CAR) Antagonist screened against the NCATS CANVASS Library (AID 1347372). Note: potency is the fitted concentration of half-maximal effect. A digest of the protocol: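 HepG2 cells stably carrying hCAR and CYP2B6-2.2kb luciferase reporter, 2500 cells/well, compound with 50 nM CITCO agonist for 24hr at 37C. ONE-Glo luminescence measured CAR activity; CellTiter-Fluor read viability.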

A short description of experiment [11]: qHTS for Hypoxia signaling pathway (HIF-1) antagonists against the NCATS CANVASS Library (AID 1347374). Note: nearly all actives have a fitted effect of over 60% in size. Note: potency is the fitted concentration of half-maximal effect. A digest of the protocol: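 HRE-bla ME-180 cells (2,000/well, 0.5% dialyzed FBS) were pre-incubated 5 h, then given an 11-point compound series plus CoCl2 (60 uM solution as added) for 17 h at 37C. CCF4 β-lactamase read (ex 405, em 460/530 nm) after 2 h at RT.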

Experiment [12] can be described thus: qHTS for Inflammasome Signaling Inhibitors: IL-1-beta AlphaLISA screen against the NCATS CANVASS Library (AID 1347379).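 Note: human THP-1 cells primed with LPS then triggered with ATP; secreted IL-1B measured as AlphaLISA emission at 615 nm.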 Note: potency is the fitted concentration of half-maximal effect. A digest of the protocol: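 Human THP-1 cells were pretreated 1 hr at 37 °C with compounds (up to 57.5 uM final), then stimulated with LPS (250 ng/mL final) and ATP (1.25 mM final). Secreted IL-1B was read by AlphaLISA after 16 hr.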
Experiment [13] can be described thus: qHTS for Activators of p53 Stress Response Pathway screened against the NCATS CANVASS Library (AID 1347388). A digest of the protocol: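 p53RE-bla HCT-116 cells (4000/well) were pre-incubated for 5 h, then treated with compound (11 points) for 16 h at 37C. After 2 h with CCF4, the 460/530 nm ratio gave reporter activation; CellTiter-Glo measured viability.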

Experiment [14] is described as follows: qHTS assay for small molecule disruptors of mitochondrial membrane potential screened against the NCATS CANVASS Library (AID 1347389). Note: series mostly up to about 46 µM; nearly all actives have a fitted effect of over 60% in size. A digest of the protocol: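 HepG2 cells (2,000/well) were plated overnight at 37C, exposed to compound for 1 hr at 37C/5% CO2, then loaded with Mito-MPS dye for 30 min. Depolarization was read as a drop in red (590 nm) to green (535 nm) fluorescence ratio.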

Experiment [15] in a line: qHTS for activators of Nrf2/ARE signaling pathway screened against the NCATS CANVASS Library (AID 1347391). Note: nearly all actives have a fitted effect of over 60% in size. A digest of the protocol:
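ARE-bla HepG2 beta-lactamase reporter cells, 2000 cells/well, were preincubated 5 h, then exposed to compounds (11-point series) for 16 h at 37C. CCF4 fluorescence (ex 405, em 460/530 nm) after 2 h at room temperature.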

Experiment [16] in a line: Vero-766 cells viability qHTS against the NCATS CANVASS Library: Counterscreen for Zika virus inhibition assay (AID 1347394). Note: nearly all actives have a fitted effect of over 60% in size. Note: potency is the fitted concentration of half-maximal effect. A digest of the protocol:
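CellTiter Glo luminescence measured cytotoxicity after 72 h at 37C in uninfected Vero 766 cells, plated at 1000 cells/well. Compounds were applied in an 11-point series. Wells without cells defined 100% inhibition.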

A short description of experiment [17]: Viability qHTS for inhibitors of the SERCaMP assay screened against the NCATS CANVASS Library (AID 1347400). Note: nearly all actives have a fitted effect of over 70% in size. Note: potency is the fitted concentration of half-maximal effect. A digest of the protocol:
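SH-SY5Y-GLuc SERCaMP MJH297-derived cells (1000 cells/well) were pre-incubated 4 h at 37C, then exposed to compounds for 48 h. Viability was read as CellTiter-Glo luminescence; bortezomib served as positive control.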

A short description of experiment [18]: Secretion counterscreen for inhibitors of the SERCaMP assay screened against the NCATS CANVASS Library (AID 1347390).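 Note: light from luciferase secreted into medium read as a measure of general secretion.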 Note: potency is the fitted concentration of half-maximal effect. A digest of the protocol:
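Counterscreen for secretory-pathway interference: after 4 h attachment, SH-SY5Y-GLuc cells were exposed 20 hours to compounds (final 0.001 - 77 uM), then coelenterazine added and GLuc luminescence recorded; Brefeldin A served as control.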
In general terms: Counterscreens check selectivity or assay interference.

Inconclusive results are not listed. Calls of active or inactive are those of the source. Calls come from the whole dose curve; as a rule, active = well fitted curve in the direction sought with a large enough effect; inconclusive = small, poorly fitted or top-dose-only effect, or another doubt; inactive = no such curve, though single readings can be large; an effect the other way counts as inactive or inconclusive. Starred links: 1 amine or outer side, 2 acyl side, 3 side chain; linkers in the order of their positions; H or OH if unused. Positions of bridges follow the written chain, without caps; N, C: chain ends. Non-standard residues stand in square brackets, D forms with d. Residues, ends and D or L forms follow the SMILES beside them. ξ: configuration not given here. *: point of attachment. X3 = C[C@@H](Oc1ccc([C@H](N[*:1])C(=O)[*:2])cc1)[C@]1(/C=C\C(=O)[*:3])CO1; d(aIle) = CC[C@H](C)[C@@H](N)C(=O)O; X2 = CC(C)[C@@H](O)C(C)C(=O)*; ξNMeF = CNC(Cc1ccccc1)C(=O)O; ξT = CC(O)C(N)C(=O)O; ξS = NC(CO)C(=O)O

Sequence of Nuclear receptor subfamily 1 group I member 3 (Homo sapiens) (Q14994 whole entry, looked up): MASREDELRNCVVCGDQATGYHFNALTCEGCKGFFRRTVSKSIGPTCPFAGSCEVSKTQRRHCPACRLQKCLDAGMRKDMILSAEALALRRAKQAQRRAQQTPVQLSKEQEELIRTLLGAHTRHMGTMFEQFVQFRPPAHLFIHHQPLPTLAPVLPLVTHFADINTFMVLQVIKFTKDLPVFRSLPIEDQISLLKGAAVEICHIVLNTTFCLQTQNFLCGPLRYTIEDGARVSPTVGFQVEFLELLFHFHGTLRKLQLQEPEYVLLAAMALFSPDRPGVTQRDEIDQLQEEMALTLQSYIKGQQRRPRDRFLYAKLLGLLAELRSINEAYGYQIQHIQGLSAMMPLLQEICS

As for `CC[C@H](C)[C@H]1NC(=O)[C@@H](NC(=O)C(C)[C@H](O)C(C)C)[C@@H](C)OC(=O)C2COC(=O)CNC(=O)/C=C\[C@]3(CO3)[C@@H](C)Oc3ccc(cc3)[C@H](NC1=O)C(=O)N(C)C(Cc1ccccc1)C(=O)NC(C(C)O)C(=O)N2` (some centres not stated) (X2-T[d(aIle)][X3][ξNMeF][ξT][ξS]; ester 1-C; linker 3-6 via G), the Potency result in experiment [1], in experiment [2], in [3], in experiment [4], in experiment [5] and in experiment [6] was “inactive” in each case. Also, the Potency result in experiment [7], in experiment [8], in experiment [9], in experiment [10], in experiment [11] and in experiment [12] was “inactive” in each case. The Potency result in experiment [13], in experiment [14], in [15], in [16] and in [17] was “inactive” throughout.

`C[C@]12CCC3[C@@H](CC[C@@H]4C[C@@H](O)CC[C@]34CO)[C@@]1(O)CC[C@@H]2C1=CC(=O)OC1` (some centres not stated): the Potency in [2] was 2980 nM (active); in experiment [4], 841 nM (active); in experiment [5], 1880 nM (active); in experiment [6], 2960 nM (active); in [7], 935 nM (active); in [8] it was 1170 nM (active). The Potency in [9] was 4170 nM (active); in [10], 4170 nM (active); in [11] it was 941 nM (active); in [12] it was 1930 nM (active); in experiment [18], 7670 nM (active); in [16] it was 11700 nM (active). Moreover, in experiment [17], the Potency was 1910 nM (active). Moreover, the Potency result in [13] and in experiment [15] was “inactive” throughout.

Regarding `CO[C@H]1[C@H](O[C@H]2CC[C@]3(C=O)[C@H]4CC[C@]5(C)[C@@H](C6=CC(=O)OC6)CC[C@]5(O)[C@@H]4CC[C@]3(O)C2)O[C@H](C)[C@H](O)[C@@H]1OC`, the Potency was 335 nM (active) in experiment [2]; 94.3 nM (active) in [4]; 236 nM (active) in experiment [5]; 209 nM (active) in experiment [6]; 132 nM (active) in experiment [7]; 132 nM (active) in [9]. The Potency is 295 nM (active) in [10]; 83.8 nM (active) in experiment [11]; 685 nM (active) in [12]; 767 nM (active) in experiment [18]; 741 nM (active) in experiment [16]; 303 nM (active) in experiment [17]. Besides, the Potency result in [13], in experiment [14] and in experiment [15] was “inactive” throughout.

On to `C/C=C1/CN2CC[C@@]34c5ccccc5N(C)[C@@H]3[C@@H]2C[C@@H]1[C@H]4C(=O)OC`, for which the Potency result in [1], in experiment [2], in experiment [4], in experiment [5], in [6] and in experiment [7] was “inactive” in each case. Also, the Potency entry in [10], in [11], in experiment [12], in experiment [13], in [14] and in [18] was “inactive” each time. The Potency entry in experiment [15], in [16] and in experiment [17] was “inactive” each time.

Values taken from PubChem BioAssay (NCATS).
